BCR signal inh: inhibitors of chronic active B-cell receptor signaling | ABC-DLBCL IkBa-CBG/CBR reporter, luminescence ratio, 4 h | Potency, µM (highest dose often 46.1 µM), for inactives: at the highest dose activity change, negative = inhibition, actives largely listed as inhibitors | AID 493014 | 340,000 tested, 0.05% active; active means well fitted inhibition curve with a large enough effect in the signal ratio, with a control signal flat, not every such curve was filed as active; inconclusive means small, poorly fitted or top-dose-only effect, or effect the other way, or a change in a side signal; the % refers to the signal ratio;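 further: potency means the concentration at half of the fitted maximal effect; plate controls were basal doxycycline-induced cells for no effect and cells given 10 µM MG132 for full effect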
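Doxycycline induced both beetle luciferases in TMD8 lymphoma cells; IKK-driven degradation limits the IkappaBalpha-fused green signal, while red luminescence normalises for cell number and nonspecific effects. Compounds tested up to 46 uM, 4 hrs.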
TDP1 cell CPT: DT40-hTDP1 cell growth loss with CPT; AID 686979; chicken DT40 Tdp1-/-;hTDP1 cells + 20 nM CPT, ATP luminescence, 48 h; Potency, µM (titrated, usually from 46.2 µM), for the others: at the highest dose activity change, negative = growth inhibition, hits mostly inhibitors; 420,000 tested, 12% active; further: potency means the concentration at half of the fitted maximal effect; on the % scale 0 is the no-effect control and ±100 the full control effect; nearly all actives have a fitted effect of over 55% in size
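Chicken DT40 Tdp1-/- cells complemented with human TDP1, 400 cells/well, exposed to compounds plus 20 nM camptothecin for at least 48 h at 37 C; viability read as ATP content by CellTiter-Glo luminescence.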
SW480 rerep: induces DNA re-replication in SW480 colon adenocarcinoma cells | SW480 DNA re-replication, Hoechst DNA content imaging, 48 h | Potency, µM (doses to about 46.1 µM), inactives show top-dose re-replication activation, most hits filed as activators | 340,000 tested, 1.8% active | AID 624297; further: potency means the concentration at half of the fitted maximal effect; % of control where 0% means no effect; nearly all actives have a fitted effect of over 55% in size
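Cells (250 per well) received 23 nL compound or DMSO by pin tool and were kept 48 hr at 37 C, 5% CO2. Nuclei were then stained with Hoechst for 40 min and scanned for DNA content.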
MCF10A rereplic: inducers of DNA re-replication in MCF 10A breast cells. MCF 10A DNA re-replication, Hoechst nuclear intensity, 48 h. Potency, µM (series often up to 46.1 µM), inactives show at the highest dose activity, positive = re-replication, most hits filed as activators. 350,000 tested, 2.9% active. AID 624296; further: potency means the concentration at half of the fitted maximal effect; % of control where 0% means no effect; nearly all actives have a fitted effect of over 50% in size
IL1B secr inh: blocks inflammasome-driven IL-1 beta release. THP-1 LPS/ATP IL-1B secretion, AlphaLISA, 16 h; hits give low values. activity change, % at 57.5 µM. 360,000 tested, 4.7% active. AID 743279; in the data active means activity change below about -50%; inconclusive means mostly about -30% to -49%; further: on the % scale 0 is the no-effect control and ±100 the full control effect
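THP-1 cells pretreated 1 hr with compounds (up to 57.5 uM final), then stimulated with LPS (250 ng/mL final) plus ATP (1.25 mM final); secreted IL-1B measured by AlphaLISA after 16 hr, decreased signal indicating inhibition.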
TDP1 cell noCPT: qHTS for Inhibitors of human tyrosyl-DNA phosphodiesterase 1 (TDP1): qHTS in cells in absence of CPT. DT40 Tdp1-/- hTDP1 cells, no CPT, ATP luminescence, 48 h. Potency, µM (doses to about 46.2 µM), for the others: at the top dose activity change, negative = growth inhibition, most hits filed as inhibitors. AID 686978, 2013. 420,000 tested, 15% active; further: potency means the concentration at half of the fitted maximal effect; on the % scale 0 is the no-effect control and ±100 the full control effect; nearly all actives have a fitted effect of over 55% in size
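Luminescent ATP content (CellTiter-Glo) served as the growth readout. Knockout chicken DT40 cells expressing human TDP1 were exposed to compounds without camptothecin for a minimum 48 hr at 37 °C.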
Active calls of the source: *; [ ] = another dose, or the depositor's remark. Shown are actives, neighbours in structure and some others; about 19% of the full set was active somewhere. Unless noted, the call rests on the fitted dose curve; in most records, active means well fitted curve in the direction sought with a large enough effect; inconclusive means small, poorly fitted or top-dose-only effect, or another doubt; inactive means no such curve, though single readings can be large; an effect the other way counts as inactive or inconclusive.

Screening Cc1ccc(CN(C)C(=O)C2CCN(C(=O)Nc3ccccc3)CC2)o1 returned BCR signal inh inconclusive, TDP1 cell CPT 4%, SW480 rerep -156%, MCF10A rereplic 8%, IL1B secr inh 10 and TDP1 cell noCPT -19%.
Screening CCOc1ccc(C(=O)Nc2ccc(S(=O)(=O)N3C[C@@H]4C[C@@H](C3)c3cccc(=O)n3C4)cc2)cc1 returned BCR signal inh 12%, TDP1 cell CPT 21µM*, SW480 rerep inconclusive, MCF10A rereplic inconclusive, IL1B secr inh 29 and TDP1 cell noCPT 12µM*.
O=C(Nc1ccc2nc(SCC(=O)N3CCCC3)sc2c1)c1cccc(F)c1 was read as TDP1 cell CPT 21µM* and TDP1 cell noCPT 15µM*.
COc1ccc(N2C(=O)CSC2c2cccs2)cc1 (stereo not drawn) was read as BCR signal inh 1%, TDP1 cell CPT -16%, SW480 rerep 18µM*, MCF10A rereplic inconclusive, IL1B secr inh 11 and TDP1 cell noCPT inconclusive.
Screening O=C(Cc1cc2ccccc2o1)NCc1ccc(F)cc1 returned BCR signal inh -16%, TDP1 cell CPT 21µM*, SW480 rerep inconclusive, MCF10A rereplic 12µM*, IL1B secr inh 17 and TDP1 cell noCPT 23µM*.
Screening CCCN(CCC)C(=O)C1CCN(c2cc(C)nc3c(-c4ccc(OC)c(OC)c4)c(C)nn23)CC1 returned BCR signal inh inconclusive, TDP1 cell CPT 18µM*, SW480 rerep -17%, MCF10A rereplic 8%, IL1B secr inh -15 and TDP1 cell noCPT 16µM*.
`COc1ccc(S(=O)(=O)NCCc2nnc3ccc(SCC(=O)Nc4ccc(C(F)(F)F)cc4)nn23)cc1` gave TDP1 cell CPT inconclusive and TDP1 cell noCPT 23µM*.
Screening CN(C)c1cc[n+](CC(=O)c2ccc(OC(F)F)cc2)cc1 returned BCR signal inh inconclusive, TDP1 cell CPT 18µM*, SW480 rerep -7%, MCF10A rereplic 15%, IL1B secr inh 35 and TDP1 cell noCPT 8.2µM*.
For COc1cc(CCC(=O)Nc2nccs2)cc(OC)c1OC the results were BCR signal inh 1%, TDP1 cell CPT -21%, SW480 rerep 8%, MCF10A rereplic -8%, IL1B secr inh 0 and TDP1 cell noCPT -3%.
Screening O=C(CCNc1ccc(F)cc1)c1cc2ccccc2o1 returned BCR signal inh inconclusive, TDP1 cell CPT 8.2µM*, SW480 rerep -3%, MCF10A rereplic inconclusive, IL1B secr inh inconclusive and TDP1 cell noCPT 16µM*.
CC(C)C[C@H](NC(=O)[C@H](CCCCN)NC(=O)[C@H](CCCNC(=N)N)NC(=O)[C@H](C)NC(=O)[C@H](CO)NC(=O)[C@H](CCCCN)NC(=O)[C@H](CCCNC(=N)N)NC(=O)[C@H](C)NC(=O)CNC(=O)[C@@H](NC(=O)[C@H](Cc1ccccc1)NC(=O)CNC(=O)CNC(=O)[C@@H](N)Cc1ccccc1)[C@H](C)O)C(=O)N[C@@H](C)C(=O)N[C@@H](CC(N)=O)C(=O)N[C@@H](CCC(N)=O)C(=O)O was read as TDP1 cell CPT 0%[4.12 µM] and TDP1 cell noCPT -5%[4.12 µM].
For O=C(NCCC1=CCCCC1)c1ccc(=O)oc1 the results were BCR signal inh 4%, TDP1 cell CPT inconclusive, SW480 rerep 1%, MCF10A rereplic -183%[0.0737 µM], IL1B secr inh -27 and TDP1 cell noCPT -4%.
For Cc1c(C(=O)NC2CCCC2)sc2ncnc(NCCN(C)C)c12 the results were TDP1 cell CPT -5%[9.04 µM] and TDP1 cell noCPT 7%.
`N/C(Cc1ccc(Cl)cc1)=N\OC(=O)c1ccc2ccccc2c1` gave BCR signal inh -2%, TDP1 cell CPT inconclusive, SW480 rerep 0%, MCF10A rereplic 4%, IL1B secr inh 4 and TDP1 cell noCPT inconclusive.
For Cc1cc(C)n(-c2nnc(C)n2/N=C/c2ccco2)n1 the results were BCR signal inh 2%, TDP1 cell CPT -9%, SW480 rerep 2%, MCF10A rereplic 11%, IL1B secr inh -8 and TDP1 cell noCPT -2%.
`CC(C)n1c(NCc2cc(Cl)ccc2O)nc2ccccc21` gave BCR signal inh -11%, TDP1 cell CPT inconclusive, SW480 rerep -1%, MCF10A rereplic 19%, IL1B secr inh -12 and TDP1 cell noCPT 18µM*.
O=C(Cc1csc2nc(-c3ccc(F)cc3)cn12)NCc1ccccc1 was read as TDP1 cell CPT 16µM* and TDP1 cell noCPT inconclusive.
COc1ccc(CN(Cc2nc3ccccc3c(=O)[nH]2)C(=O)NC2CCCCC2)cc1 was read as BCR signal inh 4%, TDP1 cell CPT -16%, SW480 rerep 8%, MCF10A rereplic 0%, IL1B secr inh -58* and TDP1 cell noCPT -21%.
Screening CCOc1ccc(NC(=O)c2cc(OC)nc3ccccc23)cc1 returned BCR signal inh inconclusive, TDP1 cell CPT 0.52µM*, SW480 rerep inconclusive, MCF10A rereplic 23µM*, IL1B secr inh 50 and TDP1 cell noCPT 0.58µM*.
`CC1(C)C(CSc2nc3ccccc3[nH]2)C1(Cl)Cl` (stereo not drawn) gave BCR signal inh 13%, TDP1 cell CPT 23µM*, SW480 rerep inconclusive, MCF10A rereplic inconclusive, IL1B secr inh inconclusive and TDP1 cell noCPT inconclusive.
`S=C(Nc1ccc2nsnc2c1)N1CCCCC1` gave BCR signal inh -3%, TDP1 cell CPT 11%, SW480 rerep -12%, MCF10A rereplic 11%, IL1B secr inh -64* and TDP1 cell noCPT -26%.
Screening CCCCCC1=C(C(=O)OC)C(C(=O)OCC)N(S(=O)(=O)C(F)(F)F)c2ccccc21 (stereo not drawn) returned BCR signal inh 7%, TDP1 cell CPT inconclusive, SW480 rerep inconclusive, MCF10A rereplic -61%, IL1B secr inh 13 and TDP1 cell noCPT 21µM*.
Screening O=C(O)CN(c1ccccc1)S(=O)(=O)c1cc(C(F)(F)F)cc(C(F)(F)F)c1 returned BCR signal inh 7%, TDP1 cell CPT -11%, SW480 rerep -3%, MCF10A rereplic -3%, IL1B secr inh 2 and TDP1 cell noCPT 0%.
COc1cc(C(=O)N2CCN(c3ccccc3)CC2)c([N+](=O)[O-])cc1OC was read as BCR signal inh 0%, TDP1 cell CPT -10%, SW480 rerep -23%, MCF10A rereplic 3%, IL1B secr inh 41 and TDP1 cell noCPT 5%.
Screening Cc1cc(N2CCN(C)CC2)nc2ccc(NC(=S)N3CCN(c4ccccn4)CC3)cc12 returned BCR signal inh inconclusive, TDP1 cell CPT -27%, SW480 rerep inconclusive, MCF10A rereplic 24%, IL1B secr inh inconclusive and TDP1 cell noCPT inconclusive.

From PubChem
